The list is not random: actives were taken first. Their share in the collection is about 12%.
Pf growth 96h: Primary qHTS for delayed death inhibitors of the malarial parasite plastid, 96 hour incubation; P. falciparum luciferase reporter growth, 96 h; Potency, µM (top dose mostly 28.7 µM), most hits filed as inhibitors; actives 6.9% (n = 320,000); AID 504834, 2011
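Two parasite generations (96 h, 37 C, 5% CO2) of compound exposure in infected erythrocytes (0.05% parasitemia, 2% hematocrit). Luciferase-reporter P. falciparum; decreased luminescence indicates inhibited growth, aimed at apicoplast-acting delayed death.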
SARS PLpro yeast-1: qHTS of Yeast-based Assay for SARS-CoV PLP; S. cerevisiae expressing SARS-CoV PLpro, growth rescue; Potency, µM (titrated, usually from 32.9 µM), usual class: activators; actives 0.19% (n = 330,000); calls by dose curve; further: nearly all actives have a fitted effect of over 55% in size
Pf growth 48h: Primary qHTS for delayed death inhibitors of the malarial parasite plastid, 48 hour incubation; P. falciparum luciferase growth in erythrocytes, 48 h; Potency, µM (top dose mostly 28.7 µM), actives largely listed as inhibitors; actives 5.9% (n = 310,000)
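Firefly luciferase activity from engineered P. falciparum reports growth; inhibitors lower the luminescent signal. Cultures contained 2% hematocrit erythrocytes at 0.1% final parasitemia.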
Sm TGR inh: qHTS Assay for the Inhibitors of Schistosoma Mansoni Peroxiredoxins. Schistosoma mansoni thioredoxin glutathione reductase (TGR), Q962Y6. purified TGR, DTNB reduction, TNB absorbance 405 nm. Potency, µM (highest dose often 114 µM), usual class: inhibitors. actives 3% (n = 360,000); further: nearly all actives have a fitted effect of over 60% in size
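First, TGR (20 nM dispensed) and NADPH were mixed with compound. Second, a 15 min room-temperature incubation followed. Third, further NADPH and then DTNB were added to start the reaction. Finally, TNB absorbance was monitored kinetically.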
SARS PLpro yeast-2: qHTS of Yeast-based Assay for SARS-CoV PLP: Hit Validation; yeast expressing SARS-CoV PLpro, growth phenotype rescue; shares compounds with SARS PLpro yeast-1; actives 19% (n = 1,000); calls only; call rule not given here
Large screens that a line does not name were inactive (follow-up assays come after a bar, where shown). Unless noted, the call rests on the fitted dose curve; in most records, active means well fitted curve in the direction sought with a large enough effect; inconclusive means small, poorly fitted or top-dose-only effect, or another doubt; inactive means no such curve, though single readings can be large; an effect the other way counts as inactive or inconclusive.

COCc1c(C(=O)OCC(=O)NCc2ccco2)oc2ccccc12	none (no result: Pf growth 96h, Pf growth 48h, Sm TGR inh)
CCCCC(CC)CNC(=O)CCCn1c(=O)[nH]c2ccsc2c1=O (stereo not drawn)	none (no result: Pf growth 96h, SARS PLpro yeast-1, Pf growth 48h)
COc1ccc(NC(=O)C(=O)NNC(=O)c2cccs2)c(OC)c1	SARS PLpro yeast-1 inconclusive | SARS PLpro yeast-2 inactive
O=C(NCc1ccccc1)c1ccc(NC(=O)c2ccco2)cc1	none
CCNc1nc(NCC)nc(N/N=C/c2ccc(O)c(O)c2)n1	Pf growth 96h inconclusive, SARS PLpro yeast-1 11µM | SARS PLpro yeast-2 inactive
O=C(COc1ccc(F)c(Cl)c1)N1CCN(c2ccccn2)CC1	SARS PLpro yeast-1 inconclusive | SARS PLpro yeast-2 inactive
Cc1nc(=O)c(-c2ccccc2)c(C)n1-c1cccc(C(=O)O)c1	none
O=C(Nc1ccc(Cl)c(S(=O)(=O)N2CCCCC2)c1)c1ccncc1	Pf growth 96h 7.4µM, SARS PLpro yeast-1 5µM, Pf growth 48h inconclusive | SARS PLpro yeast-2 inactive
COC(=O)CN1C(=O)C(O)(CC(=O)c2ccc(Cl)cc2)c2ccccc21 (stereo not drawn)	Sm TGR inh inconclusive
Cc1cc(C)c2c(NC(=O)CCl)nn(C)c2n1	Pf growth 96h 1.9µM, SARS PLpro yeast-1 11µM, Pf growth 48h 3.7µM, Sm TGR inh 32µM | SARS PLpro yeast-2 active
C/C(=N\NC(N)=O)C1(C)CCCCC1	none (no result: Pf growth 48h)
COc1ccc(C(=O)N2CCN(Cc3cc(OC)c(O)c(OC)c3)CC2)cc1OC	SARS PLpro yeast-1 20µM, Sm TGR inh 8.9µM | SARS PLpro yeast-2 inactive
COc1cccc2c1cc1c(=O)n(CC(=O)NCc3ccc(C)o3)nc(C)n12	none (no result: Pf growth 96h, SARS PLpro yeast-1, Pf growth 48h)
C[C@H](O)c1[nH]c2cc(F)ccc2c1[C@H](C)O	Pf growth 96h inconclusive, Pf growth 48h inconclusive, Sm TGR inh inconclusive
O=C1CSC(c2ccccc2)N1Cc1ccccc1 (stereo not drawn)	Pf growth 96h inconclusive
CC(C)[C@H](N)c1cn([C@@H](CC(N)=O)C(=O)N2CCNCC2)nn1	Pf growth 96h inconclusive
O=C1CS/C(=N/N=C/c2cccs2)N1	none
CN(C)S(=O)(=O)c1ccc(/C(O)=C2/C(=O)C(=O)N(Cc3cccnc3)C2c2ccncc2)cc1 (stereo not drawn)	SARS PLpro yeast-1 10µM, Sm TGR inh inconclusive (no result: Pf growth 96h) | SARS PLpro yeast-2 inactive
O=C(CN1CCN(Cc2ccc(F)cc2)C1=O)NCc1ccccc1Cl	none (no result: Pf growth 96h, SARS PLpro yeast-1, Pf growth 48h)
COc1ccc(OC)c(C2/C(=C(/O)c3ccc(C)cc3)C(=O)C(=O)N2Cc2ccco2)c1 (stereo not drawn)	SARS PLpro yeast-1 10µM | SARS PLpro yeast-2 inactive
O=C(N=C1SCC(=O)N1c1ccccc1)c1ccco1	SARS PLpro yeast-1 inconclusive (no result: Pf growth 48h) | SARS PLpro yeast-2 inactive
CC(C)(C)N(Cc1ccccc1)C(=O)COC(=O)C1CCCCC1	SARS PLpro yeast-1 3.2µM (no result: Pf growth 96h, Pf growth 48h, Sm TGR inh) | SARS PLpro yeast-2 inactive
CCOc1ccc(NS(=O)(=O)c2ccc3[nH]cc(C(=O)N(C)C4CCCCC4)c(=O)c3c2)cc1	none (no result: Pf growth 96h, SARS PLpro yeast-1, Pf growth 48h)
COc1cccc(-c2c(NC(=O)c3ccco3)oc3ccccc3c2=O)c1	SARS PLpro yeast-1 inconclusive | SARS PLpro yeast-2 inactive
COCc1cc(C)nc2sc3c(c12)NC(c1ccc(O)cc1)N(c1ccc(OC)cc1)C3=O (stereo not drawn)	none (no result: Pf growth 96h, SARS PLpro yeast-1, Pf growth 48h)
CC(C)(Oc1ccc(Cl)cc1)C(=O)OCC(=O)NCCc1ccccc1	none
O=C(O)c1cccc(N/N=C/c2cc(Br)cc(Br)c2O)c1	Pf growth 96h inconclusive
CC(C)CCNC(=O)c1cc([N+](=O)[O-])ccc1N1CCOCC1	none
c1ccc(-c2nnc(SCc3nc4ccccc4[nH]3)n2Cc2ccco2)cc1	none
O=C(CSc1nc2ccsc2c(=O)n1-c1ccc(Br)cc1)NCc1ccccc1	none (no result: Pf growth 96h, SARS PLpro yeast-1, Pf growth 48h)
CCOC(=O)CNC(=O)N1CCCN(S(=O)(=O)c2ccc3c(ccn3CC)c2)CC1	none (no result: Pf growth 96h, SARS PLpro yeast-1, Pf growth 48h)
O=[N+]([O-])c1ccc(Oc2cccc3cccnc23)c([N+](=O)[O-])c1	Pf growth 96h 13µM, Pf growth 48h 10µM (no result: SARS PLpro yeast-1) | SARS PLpro yeast-2 inactive
COc1ccccc1NS(=O)(=O)c1cc(C(=O)NCCC(C)C)ccc1F	none
Cc1nc2sccn2c(=O)c1S(=O)(=O)NCc1ccccc1	none
O=C(CN1C(=O)NC2(CCCC2)C1=O)N1CCN(S(=O)(=O)c2cccc(F)c2)CC1	none (no result: SARS PLpro yeast-1) | SARS PLpro yeast-2 inactive
C/C(=N\NC(N)=S)C1(C)CCCCC1	Pf growth 96h inconclusive, SARS PLpro yeast-1 18µM, Pf growth 48h inconclusive | SARS PLpro yeast-2 active
Cc1cc(CN(C)C(=O)c2cc(COc3ccc(C)c(C)c3)on2)on1	none
CCCSCCCNC(=O)Cn1c(-c2cccs2)cc2ccccc21	none (no result: Pf growth 96h, SARS PLpro yeast-1, Pf growth 48h)
CC(O)Cn1c(N2CCCC2)nc2c1c(=O)[nH]c(=O)n2C (stereo not drawn)	Pf growth 48h inconclusive
COc1ccc(/C=C/C(=O)NCc2cn(C)nc2C)cc1COc1ccc(Br)cc1	Pf growth 96h inconclusive, SARS PLpro yeast-1 inconclusive, Pf growth 48h 3.7µM | SARS PLpro yeast-2 inactive
COc1cccc(-n2c(SCc3cc(=O)oc4cc(O)c(O)cc34)nc3ccccc3c2=O)c1	Pf growth 96h inconclusive, SARS PLpro yeast-1 14µM | SARS PLpro yeast-2 inactive
CCNc1nc(OC)nc(Oc2ccc(C(=O)OC)cc2)n1	Pf growth 48h inconclusive (no result: Pf growth 96h)
CC(=O)N/C(=C\c1cccc([N+](=O)[O-])c1)C(=O)NC1CCCCC1	SARS PLpro yeast-1 inconclusive | SARS PLpro yeast-2 inactive
Cc1cc(Cl)ccc1OCC(=O)N/N=C1\CC2C=CCC12 (stereo not drawn)	SARS PLpro yeast-1 inconclusive | SARS PLpro yeast-2 inactive
COc1cc(N/N=C/c2ccccc2O)ncn1	Pf growth 96h inconclusive, SARS PLpro yeast-1 8.9µM, Pf growth 48h inconclusive | SARS PLpro yeast-2 inconclusive
C#CCSc1nnc(CSc2nc3ccccc3s2)n1-c1ccccc1	SARS PLpro yeast-1 inconclusive, Sm TGR inh 50µM (no result: Pf growth 96h) | SARS PLpro yeast-2 inconclusive
C=C[C@@H]1c2cccc(C)c2N(S(=O)(=O)c2ccc(C)cc2)[C@H](c2ccc(OC(C)=O)cc2)C1(C#N)C#N	none (no result: Pf growth 96h, Pf growth 48h, Sm TGR inh)
Cc1ccc(C(CC(=O)Nc2ccc(F)c(Cl)c2)N2Cc3ccccc3C2=O)cc1 (stereo not drawn)	none (no result: Pf growth 96h, SARS PLpro yeast-1, Pf growth 48h)
CN(C)c1ccc(CNC(=O)C2CCN(S(=O)(=O)c3ccc4[nH]c(=O)ccc4c3)CC2)cc1	none (no result: Pf growth 96h, SARS PLpro yeast-1, Pf growth 48h)
CC(=O)Nc1cccc(C(=O)/C=C/c2ccc(F)cc2)c1	Pf growth 96h inconclusive, Sm TGR inh inconclusive
COC(=O)C1=C(c2ccc(-c3ccccc3)c(F)c2)C[C@@H]2CC[C@H]1N2C(=O)NC1CC1	Pf growth 96h 2.9µM, SARS PLpro yeast-1 inconclusive, Pf growth 48h 4.7µM | SARS PLpro yeast-2 inactive

Assay outcomes: PubChem, National Center for Advancing Translational Sciences (NCATS)
